5 compounds from PubChem BioAssay can be followed below.

A short description of assay [1]: yeast TOR pathway RPL19A-GFP modulators, primary screen, cell-based, S. cerevisiae, multiplex flow cytometry (AID 1862; in the data active = percent of DMSO control GFP below about 86%;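 note: lower values mimic rapamycin by blocking the RPL19A rise seen in DMSO cells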). To be noted: S. cerevisiae RPL19A-GFP strain, flow cytometry fluorescence, 3 h; at 10 µM; stronger effect = lower value. In general terms: A flow cytometer gives signals particle by particle.
A short description of assay [2]: modulators of MEP2-GFP levels in yeast, primary screen, S. cerevisiae, multiplex flow cytometry (AID 1867;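 active = GFP response, as percent of the DMSO control, above the screen-wide mean plus 3 SD, about 139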;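 note: median GFP channel fluorescence of barcode-gated MEP2-GFP cells measured by flow cytometry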). To be noted: S. cerevisiae MEP2-GFP strain, 3 h, at 10 µM, stronger effect = higher value, 100% means same as DMSO wells.
Assay [3] can be described thus: modulators of CIT2-GFP expression in yeast, primary screen, S. cerevisiae, GFP fusion, multiplex flow cytometry (AID 1870;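 active = percent response above a set limit, the screen-wide mean plus 3 SD, cut at about 130% in these data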;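 note: barcoded CIT2-GFP strain pooled with four other GFP strains with rapamycin as positive control; median GFP fluorescence per well over plate mean of DMSO wells so 100% = DMSO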). To be noted: 3 h, at 10 µM, stronger effect = higher value.
The nature of assay [4]: modulators of LAP4-GFP expression in yeast, primary screen, S. cerevisiae, multiplex flow cytometry (AID 1873;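 active = GFP signal, as percent of the solvent control, above the screen mean plus 3 SD, about 149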). To be noted: 3 h, at 10 µM, stronger effect = higher value.
Assay [5] is described as follows: modulators of AGP1-GFP expression in yeast TOR pathway, primary screen, cell-based, multiplex flow cytometry, S. cerevisiae (AID 1887;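 active = GFP signal above the screen-wide mean plus 3 SD, that is over about 124.5% of the solvent control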;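 note: AGP1-GFP fusion strain of S. cerevisiae within a five-strain barcoded multiplex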). To be noted: 3 h, at 10 µM, stronger effect = higher value.
Assay [6] is described as follows: inhibitors of CD8+ T cell-vesicle binding, pilot screen, LFA-1/ICAM-1 modulator project, MLPCN validation set, flow cytometry (AID 2523;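 active = response below a set limit, under 55% cells CD8-positive and vesicle-bound, and CD8 cells' 90th-percentile brightness under 279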;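 for vesicle binding response: mean PE anti-B7-1 fluorescence of CD8+ cells relative to row control; 100% = QL9-loaded vesicles with DMSO vehicle in the same plate row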). To be noted: 2C mouse CD8+ T cells, at 7 µM, stronger effect = lower value; double positive events: measured here: CD8+/vesicle+ event percentage.
Assay [7] has as its target Integrin beta-1 (Homo sapiens) + Integrin alpha-4 (Homo sapiens) (UniProt P13612+P05556). Briefly: inhibition of HUTS-21 binding to VLA-4, pilot screen, VLA-4 allosteric modulator project, U937 cells, HUTS-21 mAb, flow cytometry, validation set (AID 2674;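 active = inhibition above 50%, about 3 SD of the validation set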;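 note: antibody binding induced by the VLA-4 ligand LDV present at three times its Kd; 0% = LDV ligand with antibody and no compound and 100% = antibody without LDV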). To be noted: HUTS-21 LIBS mAb binding, at 6.7 µM, stronger effect = higher value, binding induced by LDV ligand.
A short description of assay [8]: superoxide lowering in aged yeast cells, pilot screen, validation compound set (AID 2706;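 active = superoxide response below 65% of plate, a cut near 3 SD across the whole screen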;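 note: yeast exposed to compound for one week at 30 degrees C before staining; 100% = mean of all compound wells on the same plate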). To be noted: S. cerevisiae aging, superoxide DHE fluorescence; at 10 µM; stronger effect = lower value.
In assay [9] the target is Beta-adrenergic receptor kinase 1 (Homo sapiens) (UniProt P25098). In words: GRK2 binders displacing RNA aptamer, biochemical, validation, human GRK2, bead flow cytometry (AID 488806;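 active = aptamer binding inhibition above 30%, about 3 SD of noise from non-fluorescent compounds; inactive = inhibition at or below 30%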). To be noted: bead-bound GRK2, FAM-aptamer displacement, at 10 µM, stronger effect = higher value.
For assay [10], the target named is Beta-2 adrenergic receptor (Homo sapiens) (UniProt P07550). Briefly: beta2AR agonists driving receptor internalization, pilot screen, cell-based, FAP fluorogen, flow cytometry, validation set (AID 504459;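 active = percent response above 42, roughly 3 SD of non-fluorescent test compounds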;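 note: agonist-driven loss of surface beta2AR via internalization measured by FAP dye flow cytometry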). To be noted: Am2.2-beta2AR cells, FAP surface receptor flow cytometry; at 10 µM; stronger effect = higher value.
Assay [11] concerns the target AP-2 complex subunit beta (Homo sapiens) (UniProt P63010). Briefly: inhibitors of arrestin peptide binding to AP2, pilot screen, biochemical, validation set, GST-AP2 beads, flow cytometry (AID 504541;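 active = inhibition above 54%, about 3 SD of non-fluorescent compounds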;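 note: AP2 carries R879A mutation and is captured from E. coli lysate; bead-bound FITC arrestin peptide fluorescence measuring arrestin peptide binding to AP2; 0% = DMSO wells and 100% = excess unlabeled arrestin peptide control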). To be noted: FITC arrestin peptide, at 10 µM, stronger effect = higher value, AP2 beta2 appendage fragment, R879A mutant.
The nature of assay [12]: yeast V-ATPase proton transport modulators, S. cerevisiae, pHLuorin, HTS validation (AID 504600; in the data active = response above about 15%;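 note: plate controls were DMSO for no effect and reference compound for full effect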). To be noted: S. cerevisiae pHLuorin cytosolic pH, at 10 µM, stronger effect = higher value.
Assay [13] relates to anti-desmoglein-3 scFv antibody binding to human DSG3. Briefly: inhibitors of anti-DSG3 scFv binding to DSG3, pilot screen, biochemical, validation compound set, bead-based, flow cytometry (AID 588368;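 active = binding below the plate cutoff, the plate median minus 3 SD, with a reading above zero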;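 note: signal is the median channel fluorescence of bead-bound GFP antibody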). To be noted: Protein G beads, DSG3-Fc, scFv-GFP binding, at 10 µM, stronger effect = lower value.
The nature of assay [14]: inhibitors of fungal efflux pumps CDR1, CDR2, MDR1, pilot screen, validation compound set, multiplex, phenotypic (AID 588506;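 active = efflux inhibition above 0.42, the validation set average plus 4 SD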;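 note: Nile Red retained in cells so higher fluorescence means more efflux inhibition; 0 = negative control wells and 1 = enniatin B 25 µM full block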). To be noted: S. cerevisiae pump-expressing triplex, Nile Red efflux flow cytometry; at 10 µM; stronger effect = higher value; the pumps come from Candida albicans.
The target of assay [15] is ATP-binding cassette sub-family B member 6 (Homo sapiens) (UniProt Q9NP58). In words: ABCB6 transporter inhibitors, pilot screen, K562-ABCB6 cells, flow cytometry, validation set (AID 588550;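 active = inhibition above the screen-wide mean plus 3 SD, about 51%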;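 note: 0% = DMSO wells and 100% = benzethonium chloride 70 µM positive control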). To be noted: K562-ABCB6 porphyrin accumulation, 1 h, at 10 µM, stronger effect = higher value.
Assay [16] in a line: promoters of myeloid differentiation in arrested cells, primary screen, cell-based, GFP/MAC1 double positive, flow cytometry, validation set (AID 588685).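 Note: compound exposure lasts four days before antibody staining and flow analysis; 0% = DMSO wells and 100% = 5 µM fulvestrant positive control.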 To be noted: ER-HoxA9 marrow cells, stronger effect = higher value, normalized: vehicle 0, fulvestrant 100.

Results filed as inconclusive are left out. Activity calls are given as the source filed them.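 Rule for the calls, unless noted: active = differentiation response of at least 50%, scaled between solvent and reference control, from cells with both markers; inactive = the rest.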

ATP-binding cassette sub-family B member 6 (Homo sapiens), sequence (Q9NP58 whole entry, looked up): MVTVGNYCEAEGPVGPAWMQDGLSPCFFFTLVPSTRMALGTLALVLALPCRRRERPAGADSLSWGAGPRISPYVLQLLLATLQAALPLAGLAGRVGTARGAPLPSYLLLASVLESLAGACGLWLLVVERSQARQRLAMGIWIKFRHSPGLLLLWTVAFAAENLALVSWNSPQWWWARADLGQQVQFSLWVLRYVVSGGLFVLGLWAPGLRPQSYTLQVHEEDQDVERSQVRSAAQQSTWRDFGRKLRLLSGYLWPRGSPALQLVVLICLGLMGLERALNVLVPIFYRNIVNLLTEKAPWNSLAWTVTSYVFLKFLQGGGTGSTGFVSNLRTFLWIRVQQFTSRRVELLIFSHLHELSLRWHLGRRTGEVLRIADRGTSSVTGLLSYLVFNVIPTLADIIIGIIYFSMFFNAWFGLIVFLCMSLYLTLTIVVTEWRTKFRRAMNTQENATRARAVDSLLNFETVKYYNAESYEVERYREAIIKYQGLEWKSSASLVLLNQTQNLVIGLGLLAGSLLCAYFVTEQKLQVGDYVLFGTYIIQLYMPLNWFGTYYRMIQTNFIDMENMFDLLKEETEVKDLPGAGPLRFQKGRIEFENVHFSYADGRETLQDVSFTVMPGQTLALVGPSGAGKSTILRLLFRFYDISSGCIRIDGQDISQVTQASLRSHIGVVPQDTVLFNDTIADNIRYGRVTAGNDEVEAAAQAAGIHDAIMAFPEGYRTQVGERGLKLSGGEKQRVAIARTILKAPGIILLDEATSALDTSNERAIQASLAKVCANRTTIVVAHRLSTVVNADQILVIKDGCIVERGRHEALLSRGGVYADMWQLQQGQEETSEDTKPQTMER
Beta-2 adrenergic receptor (Homo sapiens), sequence (P07550 whole entry, looked up): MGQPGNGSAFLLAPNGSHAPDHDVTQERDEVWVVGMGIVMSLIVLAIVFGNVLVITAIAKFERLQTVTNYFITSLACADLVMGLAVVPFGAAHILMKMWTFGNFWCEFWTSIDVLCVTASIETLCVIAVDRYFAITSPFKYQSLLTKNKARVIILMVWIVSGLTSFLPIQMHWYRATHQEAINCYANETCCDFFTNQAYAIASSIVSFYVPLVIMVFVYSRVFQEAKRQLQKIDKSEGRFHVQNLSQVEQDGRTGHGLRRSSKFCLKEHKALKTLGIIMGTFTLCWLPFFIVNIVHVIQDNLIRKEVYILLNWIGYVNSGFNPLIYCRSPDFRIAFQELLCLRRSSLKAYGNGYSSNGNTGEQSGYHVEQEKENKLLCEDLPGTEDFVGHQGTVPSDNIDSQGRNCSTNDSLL
Beta-adrenergic receptor kinase 1 (Homo sapiens), sequence (P25098 whole entry, looked up): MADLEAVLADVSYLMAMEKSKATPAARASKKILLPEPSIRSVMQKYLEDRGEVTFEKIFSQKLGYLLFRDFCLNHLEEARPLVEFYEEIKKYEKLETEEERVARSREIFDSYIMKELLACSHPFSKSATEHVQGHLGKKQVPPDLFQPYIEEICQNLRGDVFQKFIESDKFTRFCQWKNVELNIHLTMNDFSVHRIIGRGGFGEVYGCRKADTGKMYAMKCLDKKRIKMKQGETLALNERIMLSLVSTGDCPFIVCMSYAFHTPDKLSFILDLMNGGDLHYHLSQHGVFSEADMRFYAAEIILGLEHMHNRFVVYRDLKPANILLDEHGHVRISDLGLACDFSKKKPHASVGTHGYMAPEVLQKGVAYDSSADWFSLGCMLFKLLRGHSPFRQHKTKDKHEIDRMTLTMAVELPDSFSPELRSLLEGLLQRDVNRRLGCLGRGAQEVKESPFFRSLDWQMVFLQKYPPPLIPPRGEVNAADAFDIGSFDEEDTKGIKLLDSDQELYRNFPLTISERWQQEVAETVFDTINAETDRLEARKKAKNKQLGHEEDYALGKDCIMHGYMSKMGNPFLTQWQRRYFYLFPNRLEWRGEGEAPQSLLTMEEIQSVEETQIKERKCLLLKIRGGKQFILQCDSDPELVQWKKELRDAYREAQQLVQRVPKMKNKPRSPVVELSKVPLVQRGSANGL
AP-2 complex subunit beta (Homo sapiens), sequence (P63010 whole entry, looked up, the tested form may be a part, one chain of several): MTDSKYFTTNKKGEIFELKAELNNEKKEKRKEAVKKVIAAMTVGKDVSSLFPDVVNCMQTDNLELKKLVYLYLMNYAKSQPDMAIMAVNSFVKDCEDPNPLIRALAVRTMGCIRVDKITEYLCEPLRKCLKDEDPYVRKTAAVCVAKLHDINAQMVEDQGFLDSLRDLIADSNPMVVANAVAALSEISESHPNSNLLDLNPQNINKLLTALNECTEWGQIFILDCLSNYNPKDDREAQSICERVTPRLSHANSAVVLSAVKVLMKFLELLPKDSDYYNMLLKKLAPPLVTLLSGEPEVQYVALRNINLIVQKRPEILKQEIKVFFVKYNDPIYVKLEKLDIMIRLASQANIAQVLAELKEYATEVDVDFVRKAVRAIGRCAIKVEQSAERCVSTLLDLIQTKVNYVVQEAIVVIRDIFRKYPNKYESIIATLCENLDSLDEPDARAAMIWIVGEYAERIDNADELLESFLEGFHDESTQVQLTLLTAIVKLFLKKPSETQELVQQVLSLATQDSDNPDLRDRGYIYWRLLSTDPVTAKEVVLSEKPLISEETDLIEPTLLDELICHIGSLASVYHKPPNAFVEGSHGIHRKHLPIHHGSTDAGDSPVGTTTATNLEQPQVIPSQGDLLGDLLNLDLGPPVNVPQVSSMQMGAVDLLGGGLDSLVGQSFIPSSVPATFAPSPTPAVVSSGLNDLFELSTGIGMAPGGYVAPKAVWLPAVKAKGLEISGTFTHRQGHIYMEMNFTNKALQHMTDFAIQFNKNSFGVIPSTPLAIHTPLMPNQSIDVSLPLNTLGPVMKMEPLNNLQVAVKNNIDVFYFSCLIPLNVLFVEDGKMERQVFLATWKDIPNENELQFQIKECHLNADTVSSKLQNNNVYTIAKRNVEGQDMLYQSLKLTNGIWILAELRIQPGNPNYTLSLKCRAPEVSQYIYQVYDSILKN
Integrin beta-1 (Homo sapiens) + Integrin alpha-4 (Homo sapiens), sequence (P05556 whole entry, looked up): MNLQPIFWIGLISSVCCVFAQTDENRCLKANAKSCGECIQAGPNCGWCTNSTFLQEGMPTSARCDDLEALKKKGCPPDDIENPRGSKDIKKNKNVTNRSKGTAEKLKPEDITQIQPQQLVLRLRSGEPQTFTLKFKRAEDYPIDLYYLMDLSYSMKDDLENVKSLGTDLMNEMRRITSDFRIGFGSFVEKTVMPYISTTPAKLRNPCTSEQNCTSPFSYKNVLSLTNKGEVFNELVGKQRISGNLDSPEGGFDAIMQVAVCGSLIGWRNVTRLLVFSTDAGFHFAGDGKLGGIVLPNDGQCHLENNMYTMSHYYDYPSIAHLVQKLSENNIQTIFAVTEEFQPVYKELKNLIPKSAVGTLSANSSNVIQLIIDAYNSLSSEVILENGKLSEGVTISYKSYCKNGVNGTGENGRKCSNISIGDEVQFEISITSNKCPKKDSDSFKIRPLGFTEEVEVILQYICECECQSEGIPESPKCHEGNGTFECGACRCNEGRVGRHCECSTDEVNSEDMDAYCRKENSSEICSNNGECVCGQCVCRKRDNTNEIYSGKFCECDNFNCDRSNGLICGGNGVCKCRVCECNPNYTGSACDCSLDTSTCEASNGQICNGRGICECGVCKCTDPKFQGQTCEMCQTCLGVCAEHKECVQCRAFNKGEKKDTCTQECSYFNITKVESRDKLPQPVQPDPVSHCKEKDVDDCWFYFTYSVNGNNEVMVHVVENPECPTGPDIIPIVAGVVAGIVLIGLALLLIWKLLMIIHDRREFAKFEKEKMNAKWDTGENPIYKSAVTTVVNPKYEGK
Integrin beta-1 (Homo sapiens) + Integrin alpha-4 (Homo sapiens), sequence (P13612 whole entry, looked up): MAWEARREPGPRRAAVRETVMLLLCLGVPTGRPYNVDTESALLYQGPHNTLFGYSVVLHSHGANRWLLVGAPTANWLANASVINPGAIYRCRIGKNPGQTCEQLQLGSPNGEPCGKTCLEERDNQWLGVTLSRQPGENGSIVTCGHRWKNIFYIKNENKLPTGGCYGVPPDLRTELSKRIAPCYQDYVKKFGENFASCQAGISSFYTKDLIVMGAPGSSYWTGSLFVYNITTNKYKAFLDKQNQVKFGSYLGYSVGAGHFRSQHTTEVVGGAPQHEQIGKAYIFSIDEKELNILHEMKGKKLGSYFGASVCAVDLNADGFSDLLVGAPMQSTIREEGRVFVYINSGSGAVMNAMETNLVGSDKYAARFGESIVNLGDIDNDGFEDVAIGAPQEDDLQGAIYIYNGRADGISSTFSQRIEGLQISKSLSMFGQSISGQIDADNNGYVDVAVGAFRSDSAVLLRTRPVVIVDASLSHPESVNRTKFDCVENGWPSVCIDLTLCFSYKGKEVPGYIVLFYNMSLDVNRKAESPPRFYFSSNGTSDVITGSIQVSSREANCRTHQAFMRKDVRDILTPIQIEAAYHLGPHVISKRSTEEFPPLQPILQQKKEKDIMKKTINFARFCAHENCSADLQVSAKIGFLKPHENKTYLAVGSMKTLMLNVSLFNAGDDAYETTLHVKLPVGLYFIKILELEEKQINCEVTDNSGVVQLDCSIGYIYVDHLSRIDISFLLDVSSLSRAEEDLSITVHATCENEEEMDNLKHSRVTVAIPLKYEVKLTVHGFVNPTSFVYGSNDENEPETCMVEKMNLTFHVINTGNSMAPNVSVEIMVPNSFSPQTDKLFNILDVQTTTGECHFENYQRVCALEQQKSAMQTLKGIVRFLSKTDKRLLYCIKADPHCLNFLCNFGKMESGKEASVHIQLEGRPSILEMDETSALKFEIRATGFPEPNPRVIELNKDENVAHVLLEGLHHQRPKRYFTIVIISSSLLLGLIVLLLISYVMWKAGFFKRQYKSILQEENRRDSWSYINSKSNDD

On to `CC(=O)CCc1c(C)c2cccc(C)c2[nH]c1=O`, for which, in assay [1], the percent of DMSO control GFP is 104% (inactive). In addition, the GFP response vs DMSO in assay [2] was 99.6% (inactive); in assay [4], 97.4% (inactive). Moreover, the percent response of DMSO control in assay [3] was 103% (inactive). For the same compound, in [5], the GFP response, % of DMSO was 98.8% (inactive). Moreover, the double positive events in [6] is 56.4%. The vesicle binding response in assay [6] is 269% (inactive). Further, the inhibition (in general, the drop in the measured response relative to a control, in per cent) in assay [7] was -9.98% (inactive); in assay [11], -3.21% (inactive); in assay [15], 9% (inactive). For the same compound, in assay [8], the superoxide response (% of plate) was 105% (inactive). In [9], the aptamer binding inhibition is 1% (inactive). The response is -3.42% (inactive) in assay [10] and -0.84% (inactive) in assay [12]. Besides, in assay [13], the binding (% of control) was 95.5% (inactive). In [14], the efflux inhibition (fraction of control) was -0.03 (inactive). The differentiation response in [16] was -18.4% (inactive).

Regarding `O=C(O)/C=C/c1cccc(OCc2ccccc2)c1`, in assay [1], the percent of DMSO control GFP is 93.8% (inactive). Besides, the GFP response vs DMSO in [2] is 105% (inactive); in [4], 123% (inactive). The percent response of DMSO control in assay [3] was 93.4% (inactive). Besides, the GFP response, % of DMSO in [5] is 82.2% (inactive). In addition, the double positive events in [6] came to 58.1%. In addition, the vesicle binding response in assay [6] is 131% (inactive). Further, the inhibition is 5.61% (inactive) in [7], 13.5% (inactive) in assay [11] and 8% (inactive) in assay [15]. Moreover, the superoxide response (% of plate) in assay [8] was 104% (inactive). The aptamer binding inhibition in assay [9] is 3% (inactive). Moreover, the response in [10] is 4.34% (inactive); in assay [12], -4.03% (inactive). Besides, the binding (% of control) in assay [13] is 94.3% (inactive). The efflux inhibition (fraction of control) in [14] is -0.24 (inactive). Further, in assay [16], the differentiation response is -8.96% (inactive).

As for `CS(=O)c1ccccc1O` (stereo not given), in assay [1], the percent of DMSO control GFP is 103% (inactive). For the same compound, the GFP response vs DMSO in assay [2] was 98.8% (inactive); in assay [4] it was 93% (inactive). Further, the percent response of DMSO control in assay [3] is 92.8% (inactive). Besides, in assay [5], the GFP response, % of DMSO was 99.2% (inactive). Moreover, the double positive events in assay [6] was found to be 67.1%. The vesicle binding response in assay [6] was 144% (inactive). Besides, the inhibition was 8.28% (inactive) in [7], 38.1% (inactive) in [11] and 11% (inactive) in assay [15]. Besides, the superoxide response (% of plate) in [8] was 47.1% (active). The aptamer binding inhibition in assay [9] is 0% (inactive). Moreover, the response in [10] is 33.6% (inactive); in assay [12] it was 0.1% (inactive). Also, in assay [13], the binding (% of control) is 101% (inactive). Further, the efflux inhibition (fraction of control) in assay [14] was -0.15 (inactive). Besides, in assay [16], the differentiation response was 3.45% (inactive).

As for `COc1ccc(C(C)N2CC34C=CC(O3)C(C(=O)OCC(C)C)C4C2=O)cc1` (stereo not given), in assay [1], the percent of DMSO control GFP was 103% (inactive). For the same compound, the GFP response vs DMSO is 107% (inactive) in assay [2] and 92% (inactive) in assay [4]. The percent response of DMSO control in [3] is 96.6% (inactive). Moreover, the GFP response, % of DMSO in assay [5] is 107% (inactive). The compound also yielded a double positive events in assay [6] of 63.5%. The vesicle binding response in assay [6] is 5650% (inactive). The results for the inhibition in assay [7], in [11] and in assay [15] were -10.8% (inactive), -17.5% (inactive) and -4% (inactive), respectively. The superoxide response (% of plate) in [8] was 98.6% (inactive). Besides, in [9], the aptamer binding inhibition was 1% (inactive). In addition, the response in assay [10] was -2.15% (inactive); in assay [12], 3.8% (inactive). Further, in [13], the binding (% of control) is 96.9% (inactive). For the same compound, the efflux inhibition (fraction of control) in assay [14] was 0.02 (inactive). In addition, in assay [16], the differentiation response was -8.55% (inactive).

As to `CCOc1ccc(N2C(=O)CC(NCCNc3ccc([N+](=O)[O-])cn3)C2=O)cc1` (stereo not given), the percent of DMSO control GFP in [1] is 103% (inactive). Also, the GFP response vs DMSO in assay [2] is 95.6% (inactive); in assay [4], 98% (inactive). Moreover, the percent response of DMSO control in assay [3] was 106% (inactive). In assay [5], the GFP response, % of DMSO is 93% (inactive). For the same compound, the double positive events in [6] is 53.2%. For the same compound, in assay [6], the vesicle binding response is 145% (inactive). The inhibition is 15% (inactive) in [7], -8.05% (inactive) in assay [11] and 8% (inactive) in assay [15]. Further, in assay [8], the superoxide response (% of plate) is 94.4% (inactive). For the same compound, in assay [9], the aptamer binding inhibition is 0% (inactive). Also, the response in assay [10] was 1.65% (inactive); in assay [12], 4.15% (inactive). Further, the binding (% of control) in assay [13] is 98.8% (inactive). The efflux inhibition (fraction of control) in [14] was 0.06 (inactive). Besides, the differentiation response in [16] was -4.57% (inactive).
